In PubChem BioAssay (NCATS):
Records with an inconclusive call do not appear. Entries that show only a call come without a potency. Activity calls are given as the source filed them. Calls come from the whole dose curve; as a rule, active = well fitted curve in the direction sought with a large enough effect; inconclusive = small, poorly fitted or top-dose-only effect, or another doubt; inactive = no such curve, though single readings can be large; an effect the other way counts as inactive or inconclusive.

Experiments:
[1] = qHTS to identify inhibitors of the type 1 interferon - major histocompatibility complex class I in skeletal muscle: primary screen against the NCATS LOPAC collection (AID 1347405);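 note: lytic HiBiT luminescence reporting HLA-B protein level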; note: potency is the fitted concentration of half-maximal effect
Method in brief: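 Immortalized human C25cl48 myoblasts with HiBiT knocked into endogenous HLA-B*08:01 were stimulated with 4.0 ng/ml IFN-beta and given compounds in a 7-point, 1:4.3 titration from 46 uM final; after 24 hrs, lytic HiBiT luminescence was read.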

[2] = qHTS for inhibitors of adenylyl cyclases using a fission yeast platform: a pilot screen against the NCATS LOPAC library (AID 1347410)
Method in brief: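 Fission yeast qHTS: CHP2027 cells (AC9-GNAS-PDE4D2, fbp1-GFP), 5x10^6 cells/mL working density, EMM + His/Lys/Ura; LOPAC at up to 57 µM final; 18 h dark, 30C; GFP by laser cytometry. DPI positive control, DMSO vehicle.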

[3] = Validation qHTS assay for inhibitors of Activation Induced Cytidine Deaminase (AID): UDG Counterscreen signal (AID 1347427)
Method in brief: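 Counterscreen read of UDG activity (2 U/mL, 4/3x) in the FRET deamination format with AID (1 uM, 4/3x), DJC20/DJC23 substrates (250 nM, 4x), 4 h at room temperature. NaOH stop, fluorescence at 560 ex/665 em.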

[4] = target: Single-stranded DNA cytosine deaminase (Homo sapiens) (UniProt Q9GZX7); assay: Validation qHTS assay for inhibitors of Activation Induced Cytidine Deaminase (AID): AID signal (AID 1347429)
Chain of Single-stranded DNA cytosine deaminase (Homo sapiens) (Q9GZX7 whole entry, looked up): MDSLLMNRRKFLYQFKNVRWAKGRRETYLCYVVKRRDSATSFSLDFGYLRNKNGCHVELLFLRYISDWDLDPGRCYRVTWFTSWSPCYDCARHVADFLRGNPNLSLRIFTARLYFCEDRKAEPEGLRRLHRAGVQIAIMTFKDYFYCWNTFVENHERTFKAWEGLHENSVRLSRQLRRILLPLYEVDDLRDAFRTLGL
Method in brief: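 AID and UDG were combined and compounds added at final up to 114 uM, then DJC20/DJC23 FRET substrate was added for 4 hr at room temperature. NaOH was then added for 30 min before fluorescence was read at 540/590 nm.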

[5] = Primary qHTS for inhibitors of La Crosse Virus (LACV) - induced cell death in SH-SY5Y cells (AID 1508616);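 note: top concentration of the series differs between compounds; higher means more rescue of cells from virus-induced death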
Method in brief: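 Luminescent ATP readout (ATPLite 1step, 5 min room temperature) measured rescue from LACV-induced death after 6 days of infection at 0.01 MOI; normalized to infected DMSO wells and uninfected DMSO wells.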

| SMILES | Potency [1] | outcome [2] | Potency [3] | Potency [4] | Potency [5] |
| --- | --- | --- | --- | --- | --- |
| CCCCC[C@H](CC(=O)NO)C(=O)N[C@H](C(=O)N1CCC[C@H]1CO)C(C)C | inactive | inactive | inactive | inactive | inactive |
| CN1Cc2sccc2C(c2ccc(O)c(O)c2)C1 (stereo not given) | inactive | inactive | inactive | inactive | inactive |
| N#CC(C#N)=C(N)/C(C#N)=C/c1ccc(O)cc1 | inactive | inactive | inactive | inactive | inactive |
| N[C@@H](Cc1ccc(F)cc1)C(=O)O | inactive | inactive | inactive | inactive | inactive |
| N=S(=O)(O)Cc1noc2ccccc12 | inactive | inactive | inactive | inactive | inactive |
| C[C@@H](NCCc1ccc(O)cc1)[C@@H](O)c1ccc(O)cc1 | inactive | inactive | inactive | inactive | inactive |
| Cc1nc(N=Nc2ccc(S(=O)(=O)O)cc2S(=O)(=O)O)c(COP(=O)(O)O)c(C=O)c1O | inactive | inactive | inactive | inactive | inactive |
| Cc1cc2c(cc1Cl)N(C(=O)Nc1ccnc3ccccc13)CC2 | inactive | inactive | inactive | inactive | inactive |
| C[N+](C)(C)CC=O | inactive | inactive | inactive | inactive | inactive |
| CC1=C(C(=O)O)N2C(=O)[C@@H](NC(=O)C(N)C3=CCC=CC3)[C@H]2SC1 (stereo not given in full) | inactive | inactive | inactive | inactive | inactive |
| CNC(=O)c1cc2c(cn1)[nH]c1ccccc12 | inactive | inactive | inactive | inactive | inactive |
| COC(=O)[C@H](NC(=O)c1cc(-c2ccccc2)nc2ccccc12)c1ccccc1 | inactive | inactive | inactive | inactive | inactive |
| COc1ccc2c(c1)c(CC(=O)O)c(C)n2C(=O)c1ccccc1 | inactive | inactive | inactive | inactive | inactive |
| COc1ccc(-c2ccc(N)[n+](CCCC(=O)O)n2)cc1 | inactive | inactive | inactive | inactive | inactive |
| Cn1c(=O)c2[nH]c(-c3ccc(S(=O)(=O)O)cc3)nc2n(C)c1=O | inactive | inactive | inactive | inactive | inactive |
| CC(N)(Cc1ccc(O)c(O)c1)C(=O)O (stereo not given) | inactive | inactive | inactive | inactive | inactive |
| CCCCS(=N)(=O)CC[C@H](N)C(=O)O (stereo not given in full) | inactive | inactive | inactive | inactive | inactive |
| CCCCCCN(CCCCCC)C(=O)Cc1c(-c2ccc(F)cc2)[nH]c2ccccc12 | inactive | inactive | inactive | inactive | inactive |
| Cc1nc2n(c(=O)c1CCN1CCC(c3noc4cc(F)ccc34)CC1)CCCC2O (stereo not given) | inactive | inactive | inactive | inactive | inactive |

| SMILES | Potency [1] | outcome [2] | Potency [3] | Potency [4] | Potency [5] |
| --- | --- | --- | --- | --- | --- |
| N[C@@H](CCC(=O)N[C@H](CSN=O)C(=O)NCC(=O)O)C(=O)O | inactive | inactive | inactive | inactive | inactive |
| NC/C=C\C(=O)O | inactive | inactive | inactive | inactive | inactive |
| N[C@H](C(=O)O)[C@H](Cc1ccccc1)C(=O)O | inactive | inactive | inactive | inactive | inactive |
| Cn1cc(C(F)(F)F)nc1-c1ccc(OCC(O)CNCCOc2ccc(O)c(C(N)=O)c2)cc1 (stereo not given) | inactive | inactive | inactive | inactive | inactive |
| CCN1C(=O)C=CC1=O | inactive | inactive | inactive | inactive | inactive |
| NC1CCN(O)C1=O (stereo not given) | inactive | inactive | inactive | inactive | inactive |
| OC1(c2ccc(Cl)cc2)CCN(Cc2c[nH]c3ccccc23)CC1 | inactive | inactive | inactive | inactive | inactive |
| Nc1nc2[nH]c(=O)cnc2c(=O)[nH]1 | inactive | inactive | inactive | inactive | inactive |
| CC(=O)/C(C)=N/O | inactive | inactive | inactive | inactive | inactive |
| CCn1c(=O)[nH]c2cc(Cl)c(Cl)cc21 | 3.16 µM (active) | inactive | inactive | inactive | inactive |
| Nc1nc2c(nc(Br)n2C2OC3COP(=O)(O)O[C@@H]3C2O)c(=O)[nH]1 (stereo not given in full) | inactive | inactive | inactive | inactive | inactive |
| N[C@H]1CONC1=O | inactive | inactive | inactive | inactive | inactive |
| C=CCn1c(=O)c2c(nc(-c3ccc(S(=O)(=O)O)cc3)n2C)n(C)c1=O | inactive | inactive | inactive | inactive | inactive |
| Cc1nc(N=Nc2ccc(C(=O)O)cc2)c(COP(=O)(O)O)c(C=O)c1O | inactive | inactive | inactive | inactive | inactive |
| N[C@@H](Cc1ccc(O)c(I)c1)C(=O)O | inactive | inactive | inactive | inactive | inactive |
| NC(N)=NC(N)=Nc1ccccc1 | inactive | inactive | inactive | inactive | inactive |
| Cc1cccc(C(=O)NCN2CCN(c3ccccc3C#N)CC2)c1 | inactive | inactive | inactive | inactive | inactive |
| CC(O)C(O)[C@H]1CNc2nc(N)[nH]c(=O)c2N1 (stereo not given in full) | inactive | inactive | inactive | inactive | inactive |
